# Compound activity from PubChem.
# pAkt inh – Akt phosphorylation inhibition | activity change, % for hits at 50 µM | Neuro2A IGF-stimulated pAkt S473 HTRF, 20 min; active compounds read low | 360,000 compounds, 0.32% hits | AID 651550; in the data active means activity change below about -80%; inconclusive means mostly about -51% to -80%
#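 Single-point screen (50 µM final compound) in Neuro2A cells stimulated 20 min with 6 nM IGF at 37 deg C. After lysis, Ser473-phosphorylated Akt read by HTRF (ex 330 nm, em 615/665 nm) as the 665/615 ratio.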
# gsp ag – agonists of gsp mutant (McCune-Albright syndrome) | Potency, µM (top dose mostly 76.9 µM), usual class: activators | 340,000 compounds, 0.13% hits | gsp mutant cells, cAMP HTRF, 30 min; active means well fitted activation curve with a large enough effect; inconclusive means small, poorly fitted or top-dose-only effect, or another doubt; inactive means no such curve, though single readings can be large or run the other way; cell line not stated here;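 further: phosphodiesterase inhibitor Ro 20-1724 added with compounds to block cAMP breakdown; nearly all actives have a fitted effect of over 60% in size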
#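 Cells stably selected in G418 were plated at 2000/well, grown 16-24 hr, then given compounds in DMSO with the PDE inhibitor […] (300 uM solution added) for 30 min at 37C; cAMP was read by HTRF.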
# RXFP1 antag – antagonists of human relaxin receptor RXFP1. activity change, negative = inhibition, % at 57.5 µM. 350,000 compounds, 0.59% hits. HEK293-RXFP1, relaxin-stimulated cAMP HTRF, 30 min; active compounds read low. AID 1259400. Q9HBX9;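 active means activity change of -60% or lower, but not beyond a set lower limit; inconclusive means change between -60% and -40%, or beyond the set limit; inactive means change above -40%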
# Target sequence (Q9HBX9 whole entry, looked up): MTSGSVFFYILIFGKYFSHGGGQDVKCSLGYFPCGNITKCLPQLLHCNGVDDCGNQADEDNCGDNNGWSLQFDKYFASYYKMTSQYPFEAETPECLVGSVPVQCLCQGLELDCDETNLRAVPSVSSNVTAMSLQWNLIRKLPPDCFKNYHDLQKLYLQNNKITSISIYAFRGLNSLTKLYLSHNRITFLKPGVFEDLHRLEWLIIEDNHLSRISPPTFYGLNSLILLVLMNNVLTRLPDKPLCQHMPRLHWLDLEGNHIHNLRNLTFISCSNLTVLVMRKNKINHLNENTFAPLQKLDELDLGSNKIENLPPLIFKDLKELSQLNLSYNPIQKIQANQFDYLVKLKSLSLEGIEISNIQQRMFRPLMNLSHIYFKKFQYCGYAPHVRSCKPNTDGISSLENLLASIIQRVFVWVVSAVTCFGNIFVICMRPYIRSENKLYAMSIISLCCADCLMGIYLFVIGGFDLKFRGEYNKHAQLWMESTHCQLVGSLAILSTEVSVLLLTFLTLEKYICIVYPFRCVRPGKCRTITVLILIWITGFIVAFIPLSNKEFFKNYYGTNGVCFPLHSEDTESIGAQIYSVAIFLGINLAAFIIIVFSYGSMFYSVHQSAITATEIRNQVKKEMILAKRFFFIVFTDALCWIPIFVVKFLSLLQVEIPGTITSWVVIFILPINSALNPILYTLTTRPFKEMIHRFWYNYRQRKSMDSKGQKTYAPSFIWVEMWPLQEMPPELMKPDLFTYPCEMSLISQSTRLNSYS
# gsp antagonist – antagonists of gsp mutant (McCune-Albright syndrome) | AID 624288 | 340,000 compounds, 0.4% hits | gsp-mutant cells, cAMP HTRF, 30 min | Potency, µM (top dose mostly 76.9 µM), most hits filed as inhibitors; calls by dose curve; cell line not stated here;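 further: intracellular cAMP measured with PDE inhibitor Ro 20-1724 present during compound exposure; nearly all actives have a fitted effect of over 65% in size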
#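 HTRF cAMP measurement after 30 min RT detection following 30 min, 37C compound treatment alongside […] (added as 300 uM solution) in G418-selected cells seeded at 2000/well and grown 16–24 h.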
# RXFP1 agonist – agonists of human relaxin receptor RXFP1; Q9HBX9; HEK293T-RXFP1 cAMP TR-FRET, 30 min; response scale: percent of porcine relaxin response, buffer zero; Potency, µM (series often up to 57.5 µM), most hits filed as activators; 370,000 compounds, 0.3% hits; AID 2676; active means well fitted activation curve with a large enough effect; inconclusive means small, poorly fitted or top-dose-only effect; further: nearly all actives have a fitted effect of over 60% in size
#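 cAMP rise read by TR-FRET after 30 min, 37C compound exposure (up to 58 uM) in RXFP1-transfected HEK293 cells with Ro 20174 present. EC50 from Hill-equation fits, with 29 nM porcine relaxin as 100% and buffer as basal.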
# Numbers stand for hits; - = inactive; ? = inconclusive; . = no result given; ! = not confirmed by another sample; [ ] = another dose, or the depositor's remark. Only some compounds are listed: those with a hit (about 1.3% of all), similar ones and a draw of the others.
SMILES,pAkt inh,gsp ag,RXFP1 antag,gsp antagonist,RXFP1 agonist
CN1CCN(C(=O)c2ccc3c(c2)N(Cc2ccc(Cl)cc2)C(=O)c2ccccc2S3(=O)=O)CC1,.,.,.,.,-
CCC(C)NS(=O)(=O)c1ccc(OCC(=O)NCc2ccc3c(c2)OCO3)cc1 (stereo not given),-,-,-,-,-
O=C(CNC(=O)c1ccccc1Br)N/N=C\c1cc([N+](=O)[O-])cc(Br)c1O,-,-,-67,-,-
COc1ccc(C(=O)N2c3nc(-c4ccco4)nn3C3(CCCCC3)[C@@H]3CCCC[C@@H]32)cc1OC,.,.,-,.,-
CCCNc1nc(N)nc(-c2cc(Cl)ccc2OC)n1,-102%,-,-,-,-
O=C(O)c1ccc(CSc2nc3ccccc3c(=O)n2-c2ccccc2)cc1,-,-,-,-,-
Cn1c(C(=O)N2CCOCC2)cnc1Sc1ncc(C(F)(F)F)cc1Cl,-113.7%,?,-,-,-
COc1ccc(C[C@@H]2OC3(C=CC(=O)C=C3)O[C@H]2Cc2ccc(OC)cc2)cc1,-,-,-92,-,.
CC1=C2C(CCS2(=O)=O)CC2(C1)C(=O)OC(C)(C)OC2=O (stereo not given),-82.5%,-,-,-,-
CCC(=O)N(c1ccc(C(=O)O)cc1)c1nc(-c2ccc(OC)cc2)c(C)s1,-,?,-,25µM,-
COc1ccc(C2c3ccsc3CCN2C(=O)NC(C)(C)C)cc1 (stereo not given),-,-,-,32µM,-
CCOc1ccc(-c2c(C(=O)N/N=C/c3c[nH]c4ccccc34)nnn2-c2nonc2N)cc1,-,?,-,25µM,-
CCCCn1c(Oc2cccc(C(=O)OC)c2)nc2c1c(=O)n(C)c(=O)n2C,.,.,-,.,-
Cc1ccccc1CNC(=O)C1CCN(c2nnc(-n3c(C)ccc3C)s2)CC1,.,.,-,.,-
CNc1ncnc(Sc2nc(N)nc3nc[nH]c23)c1[N+](=O)[O-],-,?,-,-,.
Cc1ccnc2nc(C(=O)Nc3ccc(N4CCOCC4)cc3)nn12,-103%,-,-,-,-
CC(=O)N1CCN(c2ccc(O)cc2)CC1,.,.,-,.,.
Cn1c2ccccc2c2cc(/C=N/NC(=O)c3ccc(O)cc3O)ccc21,-,-,-,?,-
Cc1cc(C(=O)CSc2nc3ccccc3c(=O)n2C)c(C)n1Cc1ccc2c(c1)OCO2,-109%,-,-,?,20µM
CC(=O)Nc1ccc2c(c1)Cc1cc(N3C(=O)C=CC3=O)ccc1-2,-,-,-61,-,.
Cc1ccc(Nc2nc(C)nc(N)c2S(=O)(=O)c2ccccc2)cc1,.,.,.,.,-
Cc1ccc(-c2nc3ccccc3s2)cc1S(=O)(=O)N1CCOCC1,-90%,-,-,-,-
CS(=O)(=O)N(CC(=O)NCCSc1ccccc1)c1cc(C(F)(F)F)ccc1Cl,.,.,.,.,-
COc1cccc(S(=O)(=O)NCc2ccc(C(=O)Nc3ccc(Cl)c(Cl)c3)cc2)c1,-,-,-,-,-
O=C(/C=C/c1cccc(Cl)c1)NCCN1CCOCC1,-,-,-,-,-
SMILES,pAkt inh,gsp ag,RXFP1 antag,gsp antagonist,RXFP1 agonist
CC(C)NC(=O)Cn1cnc2c1c(=O)n(C)c(=O)n2C,-,-,-,-,-
O=C(Nc1nccs1)c1cc(S(=O)(=O)N2CCOCC2)ccc1Cl,-,-,-,-,-
COc1ccc(C2=NOC(Cn3nc(C(=O)NCc4ccco4)cc3-c3ccccc3)C2)cc1 (stereo not given),-,-,.,31.6µM,-
COc1cc(NC(=O)COc2cc(O)c3c(c2)OC(C)(C)CC3=O)cc(OC)c1OC,-,.,.,35.5µM,-
CCc1ccc(NC(=O)C2CCN(S(=O)(=O)c3c(C)noc3/C=C/N(C)C)CC2)cc1,-,-,-61.8,-,-
O=C(NCCOC(=O)c1ccc(S(=O)(=O)N2CCOCC2)cc1)c1cccnc1,-,28µM,-,-,-
Cc1cccc(Nc2nc3c(s2)CCCC3)c1,-,-,-,-,-
CO/N=C/c1ccc(Sc2ccccc2)c([N+](=O)[O-])c1,-,-,-,-,-
CC(Oc1ccc2c3c(c(=O)oc2c1)CCC3)C(=O)NCC1CCC(C(=O)O)CC1 (stereo not given),-,.,.,32µM,-
COc1ccccc1NC(=O)COC(=O)CC(C)(C)CC1=NS(=O)(=O)c2ccccc2N1,-,-,-83,-,-
Cc1cc(C(F)(F)F)c2c(=O)[nH]c(=O)n(Cc3ccccc3)c2n1,-,-,-,-,-
O=C(CCSc1ccc(Cl)cc1)c1cccs1,-107%,-,-,-,-
COc1ccc(/C=C/CN2CCCC(CO)(Cc3cccc(Cl)c3)C2)cc1 (stereo not given),-,?,-69,-,-
CN(c1ccccc1)c1nc(N)c([N+](=O)[O-])c(NC2CCCCC2)n1,-,-,-,50µM,-
O=C(NCc1cccnc1)C1CCN(S(=O)(=O)c2cc(Cl)ccc2Cl)CC1,-,-,-88,-,-
COc1ccccc1OCc1ccc(C(=O)OCC2CCCO2)o1 (stereo not given),-119%,-,-,-,-
O=C(CCCCn1c(=O)c2ccccc2n(Cc2ccc(F)cc2)c1=O)NCc1ccco1,-99%,-,-,-,-
CN(Cc1ccccc1)S(=O)(=O)c1nnc(NC(=O)c2ccccc2Cl)s1,.,.,-,.,-
CN(c1ccccc1)S(=O)(=O)c1cccc(C(=O)Nc2nccs2)c1,-,-,-,-,-
CC(C)C(=O)OCc1cccc(OC(=O)[C@@H]2N3C(=O)[C@@H](NC(=O)Cc4ccccc4)[C@H]3SC2(C)C)c1,.,.,-,.,.
CCS(=O)(=O)c1ncc(Cl)c(C(=O)Nc2ccc(C)cc2)n1,-,-,-78.3,?,-
CC(C)NC(=O)C1CCN(c2nc3ccccc3nc2C(F)(F)F)CC1,.,.,.,.,-
Cc1ccc(NC(=O)CSc2ncc3c(n2)-c2ccc(Cl)cc2N(C)S3(=O)=O)cc1F,.,.,-,.,?
Cc1ccc(CC(CC(=O)O)C(=O)Nc2ccc(Cl)cc2)cc1 (stereo not given),-,-,-,-,-
COc1ccc(CN(C)CC(O)COc2ccc(-c3ccccc3)cc2)cc1OC (stereo not given),-,-,-66,-,-
CC(=O)O[C@H](C)OC(=O)[C@@H](C)c1ccc(-c2ccccc2)c(F)c1,.,.,-,.,.
CCc1cc2c(=O)nc3n(c2s1)Cc1ccccc1/C3=C(/O)c1cccc([N+](=O)[O-])c1,-,3.2µM,-,-,?
C=CCSc1nnc(NC(=O)c2cccc(S(=O)(=O)N(C)c3ccccc3)c2)s1,-,-,-,40µM,-
